From the supplement of paper PMC12632987

T1: USP38, Q8NB14
T1 chain: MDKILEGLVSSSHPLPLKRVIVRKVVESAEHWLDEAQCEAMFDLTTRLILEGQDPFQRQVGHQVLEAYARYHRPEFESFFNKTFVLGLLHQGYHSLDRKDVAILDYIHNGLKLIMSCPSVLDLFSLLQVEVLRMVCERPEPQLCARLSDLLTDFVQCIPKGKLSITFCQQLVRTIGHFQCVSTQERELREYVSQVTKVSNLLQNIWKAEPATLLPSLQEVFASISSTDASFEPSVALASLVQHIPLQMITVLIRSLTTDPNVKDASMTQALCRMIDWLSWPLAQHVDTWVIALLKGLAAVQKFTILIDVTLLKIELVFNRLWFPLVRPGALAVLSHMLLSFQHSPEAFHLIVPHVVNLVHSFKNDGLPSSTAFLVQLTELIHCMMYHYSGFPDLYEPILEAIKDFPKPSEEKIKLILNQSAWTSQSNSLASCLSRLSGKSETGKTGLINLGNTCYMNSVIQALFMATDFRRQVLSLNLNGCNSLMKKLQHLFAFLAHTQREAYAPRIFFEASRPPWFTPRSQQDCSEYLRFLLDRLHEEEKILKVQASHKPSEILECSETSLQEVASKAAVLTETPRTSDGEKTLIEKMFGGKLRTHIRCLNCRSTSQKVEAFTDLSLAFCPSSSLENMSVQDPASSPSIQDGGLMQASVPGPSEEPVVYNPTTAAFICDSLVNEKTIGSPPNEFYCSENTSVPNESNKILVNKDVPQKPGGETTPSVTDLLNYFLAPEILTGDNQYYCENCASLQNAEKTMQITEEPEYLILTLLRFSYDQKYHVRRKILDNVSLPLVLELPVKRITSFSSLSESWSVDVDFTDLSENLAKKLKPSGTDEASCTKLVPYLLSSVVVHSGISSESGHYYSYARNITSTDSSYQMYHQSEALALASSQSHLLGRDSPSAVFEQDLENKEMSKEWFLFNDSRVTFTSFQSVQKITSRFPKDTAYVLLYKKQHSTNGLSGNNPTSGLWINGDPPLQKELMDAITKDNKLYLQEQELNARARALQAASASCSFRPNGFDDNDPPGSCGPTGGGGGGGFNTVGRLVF


Target: T1, USP38, Q8NB14
Test: median log2 fold change of GCK-ALFA target abundance (FLAG IP / Myc IP barcode read proportion) (log2 ratio); each designed protein is fused to an ALFA-tag nanobody in HEK293 cells to bring the named protein to FLAG-tagged glucokinase (GCK); Myc marks an untargeted standard; higher = target protein stabilised (more abundant)
Details: target protein: 3xFLAG-MCP-GCK-ALFA reporter; HEK293 landing pad (RPLP)
Summary of the method: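 An ALFA-nanobody-fused binder library was recombined into HEK293 landing-pad cells and induced with 2 μg mL^−1 doxycycline. Cells were transfected with a plasmid expressing a FLAG-tagged target and a Myc-tagged standard. After 48 h, lysates underwent anti-FLAG and anti-Myc immunoprecipitation, and circular RNA barcodes were reverse transcribed, amplified and sequenced. Target abundance is the per-binder median log2 ratio of FLAG to Myc barcode read proportions. Barcodes needed ≥10^−7 proportion in both replicates, binders ≥3 barcodes per replicate, and a 10^−6 pseudocount was added; the two replicates were pooled.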

Row | Binder | median log2 fold change
1 | usp_38_diff_out_18_14_272 (protein) DEELSEALLSNLKSLKEDVKEYTKRVLRLLEANKDDPERVKRIYERAERNLEGVEKFAEEVLKEAKERGDEEVQKAAKELKEEAKKAREEIKKKVKEVLA | -0.188
2 | usp_38_diff_out_18_14_270 (protein) SEELKKALLSNLESLKKDVKEYTERVLRLLEKRKDDPEQVERIVERAERDLAGVEEYAKEVLKEAKKLGDEELLKAAEELIKLTKEARERIEKKREEVLK | -0.331
3 | usp_38_diff_out_18_14_267 (protein) SAELSEALKSNLETLTADVAADTDRVIRLLDARKDDPEAVKRIHERARRNLAGVEAYAEEVKAEAEKAGDAEVKAAAEKLLAAVAAARARIDARYAEVMA | 0.0912
4 | usp_38_diff_out_18_14_268 (protein) SEELAEAEVSNLKTLERDVKEDTERVIRLLRKNKDDPERVKRIYERAKRDLAGVRAYAEEVKRRAEEEGWEEVVAAAERLLKTIDEARKRIEEEYKRVME | -0.0262
5 | usp_38_diff_out_17_26_242 (protein) EAEERRREARERLERLREETERALEEIDRLIAEGKFEEARKLLEETVRKATEEMTEILELAADDPELMEEALRAWDEISDRLAARYRELQAAIAAAKAAA | 0.467
6 | usp_38_diff_out_18_121_254 (protein) KAEELAKKALELAEEIEKLSKELLKAIKEGNKEKAEELRKKLDEKIRELGRLYQELRDLHAENPHETRELLKEVNEKANKAIDEREKAETAYFEFLAEQE | -0.478
7 | usp_38_diff_out_18_121_250 (protein) DGEELLRRLREALRRAEEKLRELEELLERAEEVSLEELRAALDAAADALGEAAALLREARRRLGPEYREELEEAERRLDELVDRYTELGTRLFLLEAERQ | -0.109
8 | usp_38_diff_out_18_14_258 (protein) SAELEEATISNLKLLKEDVKKETERVIRLLEKNKDDPERVKRIYERAQRDLAGVETYAKEVLEEAKKNGWEEKEKAAKELLEEVDKAKEEIEKKVKEVLA | 0.144
9 | usp_38_diff_out_18_14_261 (protein) SEELSEAKISALKLLEKSVKEDTERKIRLLEKAKDDPERVKRIYERALRELAGVREYAEEVLKEAKEAGDEETAEAAKRLLKTIEEARERLEEEYKRVMA | 0.0867
10 | usp_38_diff_out_18_121_253 (protein) EAEKLAEEALKLAEKLKELSEELLKAIKEGDLEKAEKLKKEMEELLKELGRKYLELRDLRAEHPEETKELLKEVEKKANEAIDKYEKAERAYFEFLAEQA | -1.1
11 | usp_38_diff_out_17_26_244 (protein) SAEERNKKARELLEELKREAEKGLEEIRKLIEAGKFEEARKKLDELVTEVTERMLEILELAADNPELMEEALAAYDEISDAIAAAYRELQEARRAAAAAA | -0.152
12 | usp_38_diff_out_17_60_246 (protein) SAEAEKIIKELEERLEELEKRLKELEKEFKKAKAAGDKAKLEALAKEAQALLDEIADLLVELAKNSEIIDPETFLELADRASELADRAFALLKEIQKELA | -0.51
13 | usp_38_diff_out_18_121_251 (protein) EAKKVAEEALKAAKEATKLAKELLKAIKEGKWEKAEKLDKELDKKIKEFGRLYQELRDLRSEDPEQTKPLLKEVEKEGDKMIDIYNEAGTALFLAEAERQ | -0.563
14 | usp_38_diff_out_18_14_256 (protein) SEELTKAEISNLESLKKSVKEDTERVIRLLEKNKDDPERVKRIYERAQRNLAGVETYAKEVLERAKKEGDEELAKAAEELLKEIEEARKRIEEKVKEVLA | 0.00955
15 | usp_38_diff_out_18_121_249 (protein) NPEELLEELRRALEEARRALEELEKLLENREEVSLEELREALRRAADALGRAAALLREARRRIGPEYREEIERAEKELDELVDRYTELGRELFLLEAERE | -0.0715
16 | usp_38_diff_out_17_26_243 (protein) SAEEKRKKARELLKKLKEESEKALEEIKKLIKEGKFEEAEKLLEETVKKVTETTLEILELAADDPELVEEVLEAYDEISDKLAQAYKELQKAKKEAAAKA | -0.0758

Row | Binder | median log2 fold change
17 | usp_38_diff_out_18_14_274 (protein) SEELSEALKSNLESLKKDVEKDTKRTIELLKKNKDDPERVKRIVERAERNLEGVITFAEEVLKEAEKRGDEEVKKAAEELIKKAKEALEKIKEEAKKVLA | 0.186
18 | usp_38_diff_out_18_14_260 (protein) SEELKEATISNLKSLKEDVKEDTERVIRLLKARKDDPEQVKRIYERAKRNLEGVKTYAEEVLKEAEEEGWEELKKAAEELLKEIEEAEKKIEAEVKEVLA | 0.0949
19 | usp_38_diff_out_18_14_273 (protein) SEERREALLSNLKSLKKDVKEYTKRVLKLLEKNKNDPERVKRIYERAKRNLAGVKAYAEEVLKEAKEEGDEETLKAAEELIKEAKEAEEKIKKKVEEVLK | -1.06
20 | usp_38_diff_out_18_14_263 (protein) SEELAQADIDALNLLKKDVEEDTERVIRLLEKSKDDPERVKRIYERALRNLAGVKKYAEEVKKEAEERGNEETIKAANELLKTIEEAKKRLEEKYKEVMK | 0.123
21 | usp_38_diff_out_18_14_262 (protein) SEELAQADIDALNLLKEDVKKDTERKIRLLKKAKDDPELVKRIYERAKRNLEGVRTYAEEIKKRAEEAGDEETIKAAEELLKEIEEAEKKLEEAYKEVMA | 0.391
22 | usp_38_diff_out_18_14_271 (protein) SEELAAALQSNLESLERAVREDTERVIRLLEKNRDDPERVKRIVERAERDLAGVEAYAQEVLREARAAGDAATQEAAERLLEEARRAREEIRRKAEEVLA | -0.0538
23 | usp_38_diff_out_17_60_247 (protein) SAEAEEIIERLKKRLEELEKRLEELEKRFEEAKKKGDKEELEKLLKEAKELIDEIADLLVELAKNSELIDPETFLELADRASELADRAFKLKQEIEKELA | 0.108
24 | usp_38_diff_out_18_14_269 (protein) SAELAAAKVSNLKTLKEDVERDTERVIRLLEANRDDPERVRRIHERALRNLEGVRKYAEEVKEEAEKEGDKETVKAAEELLKKIEEARRRIDARYAEVMA | 0.153
25 | usp_38_diff_out_17_60_248 (protein) SAEAEAIIARLEARLEELERRLEELERRFEEAERRGDKAELEELLKELDELLGEIADLLVELAKNSELIDPETFLRLADRASELADRAFALRQRVQQALA | -1.11
26 | usp_38_diff_out_18_14_264 (protein) SEELSEAEKSALKLLKKDVEEETERVIRLLRQAKDDPERVKRIYERAKRNLAGVRKYAEEVLKRAEEAGDEETKKAAEELLKKIEEAEKRIEEEYKRVTA | 0.118
27 | usp_38_diff_out_18_14_257 (protein) SKELTEATISNLKSLKEDVKEDTERVIRLLEKNKDDPERVKRIYERAKRNLAGVEKYAKEVLKEAKENGDEELAKAAEELLKAVEEARERIEEEVKRVLA | 0.0724
28 | usp_38_diff_out_18_14_259 (protein) SEELTEALISNLESLKEDVKKDTERVIRLLEKRKDDPEQVKRIKERFERDLAGVEKYAKEVLEEAKKEGNEKLAKAAEELLKTVEAARKEVEEKVAKVLA | -0.00381
29 | usp_38_diff_out_18_14_266 (protein) SEELDEALVKNLETLKKDVKENTERVIKLLRKNKDDPERVKRIYERAKRNLEGVKKYAEEVLKEAEKRGWKKTVKAAKELLKEVEEAKKKIEEEYKKVME | -0.521
30 | usp_38_diff_out_17_26_241 (protein) SMEERRKEAEELLRRLEEETEKALEEIEKLIEEGKFEEARKLLDEAVDYATETATRILELAADDPELMDRALAVIGRIFDRLAEAYRRLEEARRRAEEEA | -0.00366
31 | usp_38_diff_out_18_14_255 (protein) SEELEKATISNLNSLKEDVKKDTERVIKLLEKNKDDPERVKRITERANRNLAGVRTYAEEVLKEAEEKGWEEVKKAAEELLKTVDEAKKKIEEKVKEVLA | 0.0514
32 | usp_38_diff_out_17_35_245 (protein) SLEEKERELLERTRRAAEEALRRARELLEAAKADPSQIDRYLAEARAVLDRFLAEAADILIEAAKLEIDAEVLQEIGDIIDRASDELQAILDELEALKAA | 0.015
